What all share (assay): DAPPL (digital affinity profiling via proximity ligation, sequencing); 10 mM Tris-HCl pH 7.5, 50 mM NaCl, 1 mM DTT, 4% glycerol, room temperature, 30 min; GST-TFs on glutathione beads, 16-mer random dsDNA library, 0.1% formaldehyde crosslink after washing; high values mean tight binding
Common to all, as to settings: protein: recombinant; tags: N-terminal GST; dsDNA, one strand shown

For assay [1], the target named is T1, FLI1 (Homo sapiens, UniProt Q01543 1-452).
T1 sequence: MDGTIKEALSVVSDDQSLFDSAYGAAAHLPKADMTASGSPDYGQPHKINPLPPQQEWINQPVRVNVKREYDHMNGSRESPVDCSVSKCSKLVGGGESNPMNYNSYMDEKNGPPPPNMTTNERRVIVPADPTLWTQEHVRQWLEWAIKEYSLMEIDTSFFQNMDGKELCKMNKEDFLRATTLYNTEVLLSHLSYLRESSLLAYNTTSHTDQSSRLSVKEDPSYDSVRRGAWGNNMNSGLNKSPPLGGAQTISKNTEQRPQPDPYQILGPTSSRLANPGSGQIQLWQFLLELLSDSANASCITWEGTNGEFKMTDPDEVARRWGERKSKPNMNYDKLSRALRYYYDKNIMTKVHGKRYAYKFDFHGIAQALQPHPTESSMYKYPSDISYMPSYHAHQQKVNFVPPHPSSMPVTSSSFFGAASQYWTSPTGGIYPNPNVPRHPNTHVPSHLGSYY
Summed up: (§1)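 Binding signal is each hexamer's read frequency for a factor divided by its frequency in the tag-only sample. The factors were GST-fused human transcription factors from yeast, captured on glutathione beads, DNA-barcoded and pooled with that sample. Pools were incubated with 200 nmole of a random double-stranded 16-mer DNA library in Tris/NaCl/DTT/glycerol buffer at room temperature for 30 min, then washed, crosslinked with 0.1% formaldehyde, proximity-ligated with BsaI/T4 ligase (1 h, 37 °C), PCR-amplified and sequenced on an Illumina NextSeq500.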

Assay [2] has as its target T2, ELK1 (Homo sapiens, UniProt P19419 1-428).
T2 sequence: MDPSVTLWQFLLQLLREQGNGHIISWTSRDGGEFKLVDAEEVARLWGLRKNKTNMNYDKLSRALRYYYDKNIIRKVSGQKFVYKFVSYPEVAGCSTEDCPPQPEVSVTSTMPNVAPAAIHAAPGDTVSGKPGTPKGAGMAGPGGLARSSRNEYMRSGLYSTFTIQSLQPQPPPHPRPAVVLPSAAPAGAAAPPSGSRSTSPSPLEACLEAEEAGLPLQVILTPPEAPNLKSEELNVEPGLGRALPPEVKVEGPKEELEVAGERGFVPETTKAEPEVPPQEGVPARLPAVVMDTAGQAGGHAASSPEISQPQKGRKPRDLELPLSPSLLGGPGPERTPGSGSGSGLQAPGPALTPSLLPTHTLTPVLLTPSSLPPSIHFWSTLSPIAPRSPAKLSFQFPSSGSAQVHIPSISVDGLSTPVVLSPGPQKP
A digest of the protocol:
as §1

Assay [3] has as its target T3, GABPA (Homo sapiens, UniProt Q06546 1-454).
T3 sequence: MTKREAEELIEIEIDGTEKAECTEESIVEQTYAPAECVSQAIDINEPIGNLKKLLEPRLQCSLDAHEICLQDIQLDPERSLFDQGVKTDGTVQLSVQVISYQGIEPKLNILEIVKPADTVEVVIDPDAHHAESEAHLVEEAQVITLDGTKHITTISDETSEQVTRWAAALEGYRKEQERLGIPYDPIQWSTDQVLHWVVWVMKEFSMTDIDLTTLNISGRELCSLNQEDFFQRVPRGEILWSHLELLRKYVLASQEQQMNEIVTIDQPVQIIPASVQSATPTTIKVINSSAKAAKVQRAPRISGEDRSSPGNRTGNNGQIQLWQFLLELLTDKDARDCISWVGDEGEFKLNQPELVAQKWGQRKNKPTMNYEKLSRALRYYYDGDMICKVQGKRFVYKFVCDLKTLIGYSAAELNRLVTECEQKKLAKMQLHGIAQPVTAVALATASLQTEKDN
A digest of the protocol: as §1

For assay [4], the target named is T4, ERG (Homo sapiens, UniProt P11308 1-479).
T4 sequence: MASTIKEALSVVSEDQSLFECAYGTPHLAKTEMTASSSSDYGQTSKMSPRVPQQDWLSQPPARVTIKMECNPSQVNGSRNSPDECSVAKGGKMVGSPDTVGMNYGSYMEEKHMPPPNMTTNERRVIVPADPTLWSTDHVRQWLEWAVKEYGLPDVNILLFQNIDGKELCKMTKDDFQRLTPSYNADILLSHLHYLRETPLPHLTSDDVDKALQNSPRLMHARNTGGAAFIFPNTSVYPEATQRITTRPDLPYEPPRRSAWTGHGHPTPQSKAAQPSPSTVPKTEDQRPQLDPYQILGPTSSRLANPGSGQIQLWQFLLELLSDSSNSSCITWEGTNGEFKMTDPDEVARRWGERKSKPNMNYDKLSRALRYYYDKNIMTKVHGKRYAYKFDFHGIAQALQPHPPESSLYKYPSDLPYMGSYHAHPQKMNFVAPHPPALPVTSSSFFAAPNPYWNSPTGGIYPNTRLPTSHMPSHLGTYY
A digest of the protocol: as §1

Assay [5] deals with ELF1 (Homo sapiens, UniProt P32519 1-619). Summed up:
as §1

The target of assay [6] is T5, EHF (Homo sapiens, UniProt Q9NZC4 1-300).
T5 sequence: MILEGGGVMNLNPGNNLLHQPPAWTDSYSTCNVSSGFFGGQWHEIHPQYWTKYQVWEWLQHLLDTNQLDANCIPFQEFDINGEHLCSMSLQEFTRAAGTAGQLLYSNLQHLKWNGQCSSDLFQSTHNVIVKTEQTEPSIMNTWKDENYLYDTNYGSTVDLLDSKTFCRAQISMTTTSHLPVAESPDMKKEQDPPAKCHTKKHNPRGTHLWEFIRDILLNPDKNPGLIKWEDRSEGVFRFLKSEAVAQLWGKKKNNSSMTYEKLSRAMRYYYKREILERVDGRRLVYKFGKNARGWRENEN
A digest of the protocol: as §1

For assay [7], the target named is SPI1 (Homo sapiens, UniProt P17947 1-270). A digest of the protocol: as §1
Assay [8] concerns the target SPIB (Homo sapiens, UniProt Q01892 1-262). A digest of the protocol:
as §1

The target of assay [9] is T6, ELK3 (Homo sapiens, UniProt P41970 1-407).
T6 sequence: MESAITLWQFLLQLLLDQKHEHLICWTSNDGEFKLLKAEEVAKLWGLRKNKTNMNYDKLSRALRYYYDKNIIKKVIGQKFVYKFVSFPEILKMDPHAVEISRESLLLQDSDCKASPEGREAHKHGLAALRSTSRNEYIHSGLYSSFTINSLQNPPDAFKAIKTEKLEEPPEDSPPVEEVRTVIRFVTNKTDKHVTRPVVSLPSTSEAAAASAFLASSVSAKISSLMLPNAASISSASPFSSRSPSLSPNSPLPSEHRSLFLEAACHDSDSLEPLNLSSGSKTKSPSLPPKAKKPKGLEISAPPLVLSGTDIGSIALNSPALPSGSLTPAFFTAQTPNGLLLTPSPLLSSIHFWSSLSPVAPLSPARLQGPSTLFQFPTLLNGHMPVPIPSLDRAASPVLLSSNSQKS
Summed up:
as §1

Chain of ELF1 (P32519 whole entry): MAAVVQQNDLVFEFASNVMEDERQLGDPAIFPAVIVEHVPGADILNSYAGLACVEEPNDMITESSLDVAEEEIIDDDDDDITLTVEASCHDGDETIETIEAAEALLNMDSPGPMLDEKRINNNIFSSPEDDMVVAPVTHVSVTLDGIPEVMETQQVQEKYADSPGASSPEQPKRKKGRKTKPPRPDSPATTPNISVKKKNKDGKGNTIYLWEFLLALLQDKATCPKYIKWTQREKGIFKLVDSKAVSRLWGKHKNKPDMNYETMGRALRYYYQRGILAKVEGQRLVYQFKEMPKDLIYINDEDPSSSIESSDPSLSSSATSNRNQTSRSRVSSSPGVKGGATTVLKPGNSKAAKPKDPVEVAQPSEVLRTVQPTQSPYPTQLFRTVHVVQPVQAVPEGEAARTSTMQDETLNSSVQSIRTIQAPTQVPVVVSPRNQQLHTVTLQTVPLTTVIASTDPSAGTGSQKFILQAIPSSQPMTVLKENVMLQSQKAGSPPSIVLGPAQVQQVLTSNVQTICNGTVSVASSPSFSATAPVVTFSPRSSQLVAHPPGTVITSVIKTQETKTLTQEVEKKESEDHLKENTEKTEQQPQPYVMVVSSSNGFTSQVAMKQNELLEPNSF
Chain of SPIB (Q01892 whole entry): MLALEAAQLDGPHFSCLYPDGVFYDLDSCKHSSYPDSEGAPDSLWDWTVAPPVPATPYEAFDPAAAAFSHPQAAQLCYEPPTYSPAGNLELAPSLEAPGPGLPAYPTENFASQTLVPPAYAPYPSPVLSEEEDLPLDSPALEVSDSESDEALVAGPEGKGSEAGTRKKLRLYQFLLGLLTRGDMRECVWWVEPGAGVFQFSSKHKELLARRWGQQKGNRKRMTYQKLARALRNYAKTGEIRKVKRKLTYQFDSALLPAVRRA

As for TTAGGG, the binding signal was 1.03 fold enrichment (6-mer frequency, TF over GST control) in [1]; 1.14 fold enrichment (6-mer frequency, TF over GST control) in assay [2]; 1.13 fold enrichment (6-mer frequency, TF over GST control) in [3]; 1.15 fold enrichment (6-mer frequency, TF over GST control) in assay [4]; 1.11 fold enrichment (6-mer frequency, TF over GST control) in [5]; 1.13 fold enrichment (6-mer frequency, TF over GST control) in [6]. Also, the binding signal in assay [7] was 1.25 fold enrichment (6-mer frequency, TF over GST control); in assay [8], 1.17 fold enrichment (6-mer frequency, TF over GST control); in assay [9] it was 1.07 fold enrichment (6-mer frequency, TF over GST control).

For ACCTAC, the binding signal was 1.22 fold enrichment (6-mer frequency, TF over GST control) in assay [1]; 1.2 fold enrichment (6-mer frequency, TF over GST control) in assay [2]; 1.21 fold enrichment (6-mer frequency, TF over GST control) in [3]; 1.1 fold enrichment (6-mer frequency, TF over GST control) in assay [4]; 1.27 fold enrichment (6-mer frequency, TF over GST control) in [5]; 1.21 fold enrichment (6-mer frequency, TF over GST control) in [6]. Also, the binding signal is 1.18 fold enrichment (6-mer frequency, TF over GST control) in [7]; 1.23 fold enrichment (6-mer frequency, TF over GST control) in assay [8]; 1.13 fold enrichment (6-mer frequency, TF over GST control) in [9].

TCCCTC: the binding signal was 1.58 fold enrichment (6-mer frequency, TF over GST control) in assay [1]; 1.6 fold enrichment (6-mer frequency, TF over GST control) in assay [2]; 1.47 fold enrichment (6-mer frequency, TF over GST control) in assay [3]; 1.45 fold enrichment (6-mer frequency, TF over GST control) in [4]; 1.51 fold enrichment (6-mer frequency, TF over GST control) in [5]; 1.48 fold enrichment (6-mer frequency, TF over GST control) in [6]. Moreover, the binding signal in [7] was 1.5 fold enrichment (6-mer frequency, TF over GST control); in assay [8] it was 1.58 fold enrichment (6-mer frequency, TF over GST control); in assay [9] it was 1.47 fold enrichment (6-mer frequency, TF over GST control).

Take TCCGCT: the binding signal in [1] is 2.39 fold enrichment (6-mer frequency, TF over GST control); in [2], 2.38 fold enrichment (6-mer frequency, TF over GST control); in assay [3], 2.06 fold enrichment (6-mer frequency, TF over GST control); in assay [4], 2.31 fold enrichment (6-mer frequency, TF over GST control); in assay [5], 2.11 fold enrichment (6-mer frequency, TF over GST control); in assay [6], 2.33 fold enrichment (6-mer frequency, TF over GST control). Moreover, the binding signal is 3.26 fold enrichment (6-mer frequency, TF over GST control) in [7]; 2.37 fold enrichment (6-mer frequency, TF over GST control) in assay [8]; 2.43 fold enrichment (6-mer frequency, TF over GST control) in assay [9].

Regarding ATAATA, the binding signal in [1] was 1.13 fold enrichment (6-mer frequency, TF over GST control); in assay [2] it was 1.07 fold enrichment (6-mer frequency, TF over GST control); in assay [3] it was 1.18 fold enrichment (6-mer frequency, TF over GST control); in assay [4] it was 1.17 fold enrichment (6-mer frequency, TF over GST control); in [5] it was 1.23 fold enrichment (6-mer frequency, TF over GST control); in [6], 1.24 fold enrichment (6-mer frequency, TF over GST control). Further, the binding signal in [7] is 1.18 fold enrichment (6-mer frequency, TF over GST control); in assay [8], 1.18 fold enrichment (6-mer frequency, TF over GST control); in assay [9], 1.11 fold enrichment (6-mer frequency, TF over GST control).

Turning to ATCGAT, the binding signal was 1.16 fold enrichment (6-mer frequency, TF over GST control) in assay [1]; 1.1 fold enrichment (6-mer frequency, TF over GST control) in [2]; 1.19 fold enrichment (6-mer frequency, TF over GST control) in assay [3]; 1.15 fold enrichment (6-mer frequency, TF over GST control) in assay [4]; 1.15 fold enrichment (6-mer frequency, TF over GST control) in assay [5]; 1.19 fold enrichment (6-mer frequency, TF over GST control) in assay [6]. For the same sequence, the binding signal in assay [7] was 1.21 fold enrichment (6-mer frequency, TF over GST control); in assay [8], 1.12 fold enrichment (6-mer frequency, TF over GST control); in assay [9], 1.1 fold enrichment (6-mer frequency, TF over GST control).

As for CTGGAA, the binding signal in assay [1] is 1.22 fold enrichment (6-mer frequency, TF over GST control); in [2], 1.25 fold enrichment (6-mer frequency, TF over GST control); in [3] it was 1.33 fold enrichment (6-mer frequency, TF over GST control); in assay [4], 1.27 fold enrichment (6-mer frequency, TF over GST control); in [5], 1.19 fold enrichment (6-mer frequency, TF over GST control); in assay [6] it was 1.2 fold enrichment (6-mer frequency, TF over GST control). For the same sequence, the binding signal is 1.26 fold enrichment (6-mer frequency, TF over GST control) in assay [7]; 1.31 fold enrichment (6-mer frequency, TF over GST control) in assay [8]; 1.31 fold enrichment (6-mer frequency, TF over GST control) in [9].

For the sequence CTCTTG, the binding signal in [1] is 1.4 fold enrichment (6-mer frequency, TF over GST control); in assay [2], 1.33 fold enrichment (6-mer frequency, TF over GST control); in assay [3] it was 1.41 fold enrichment (6-mer frequency, TF over GST control); in assay [4] it was 1.29 fold enrichment (6-mer frequency, TF over GST control); in assay [5] it was 1.36 fold enrichment (6-mer frequency, TF over GST control); in assay [6], 1.3 fold enrichment (6-mer frequency, TF over GST control). Moreover, the binding signal is 1.3 fold enrichment (6-mer frequency, TF over GST control) in assay [7]; 1.43 fold enrichment (6-mer frequency, TF over GST control) in assay [8]; 1.53 fold enrichment (6-mer frequency, TF over GST control) in [9].

Values taken from PMC7862700, “An all-to-all approach to the identification of sequence-specific readers for epigenetic DNA modifications on cytosine”.
